Source: PubChem BioAssay
Values joined by “and” are separate entries in the source; they are usually repeats but may differ in a detail not shown here. Equal entries are not always repeated. Active and inactive are the calls of the source.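 How the source made its calls, unless noted: active means inhibition at or above 50% relative to wild type and mutant plate controls; inactive means inhibition below 50%.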

Legend:
[1] = inhibitors of TNFa-induced NFkB p65 translocation, primary screen, imaging, HUVEC, MLSMR starter and 10KST1 sets (AID 438;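 active means inhibition above 20% together with a positive visual image hit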;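 further: compound added about 3h40 before a 20 min TNFalpha stimulation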;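 on inhibition: signal is the nuclear over cytoplasmic p65 intensity ratio per well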); conditions: HUVEC TNFa-induced p65 nuclear translocation; cell count: measured here: nuclei count (cytotoxicity indicator), at 2.08 µM; inhibition: at 2 µM, stronger effect = higher value, 0% TNFa-plus-vehicle, 100% no-TNFa wells
[2] = reduction of polyQ htt aggregates in cells – imaging, exon1htt(103Q)mCFP cells, high-content imaging, primary screen (AID 483;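 active means visual image review flags a hit and inhibition of aggregation exceeds 20%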;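 further: compound exposure lasted 3 days before fixation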;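 on nuclei count: percent of the per-plate median nuclei count of sample wells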); conditions: exon1htt(103Q)mCFP cell line, aggregate imaging, at 2 µM; inhibition of aggregation: stronger effect = higher value; nuclei count: measured here: cell count, toxicity
[3] = endothelial E-selectin expression blockers – imaging, HUVEC, immunofluorescence, MLSMR starter and 10KST1 sets, primary screen (AID 487;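 active means visually confirmed hit in the image check and inhibition above 20%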;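 on inhibition: signal is fraction of cell area covered by stained E-selectin grains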;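 on nuclei count: 100% = median nuclei count of all wells on the same plate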); conditions: HUVEC TNFalpha-induced E-selectin immunofluorescence imaging, at 2 µM; inhibition: stronger effect = higher value; nuclei count: measured here: cell number, toxicity
[4] = Primary imaging screen for DUSP6 inhibitors that restore phospho-Erk in transfected HeLa cells, chemical complementation (AID 609;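 active means compounds giving at least 50% inhibition in the cell-based MKP-3 phosphatase rescue imaging test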;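 on inhibition: phospho-Erk level distribution per well compared with pooled transfected vehicle control wells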); conditions: HeLa MKP-3 transfected, phospho-Erk imaging KS statistic, at 10 µM, cells stimulated with TPA for 15 min
[5] = target: Dual specificity protein phosphatase 6 (Homo sapiens) (UniProt Q16828); assay: as above; conditions: HeLa MKP-3 transfected, phospho-Erk imaging KS statistic; at 10 µM; stronger effect = higher value; cells stimulated with TPA for 15 min
Dual specificity protein phosphatase 6 (Homo sapiens), sequence (Q16828 whole entry, looked up): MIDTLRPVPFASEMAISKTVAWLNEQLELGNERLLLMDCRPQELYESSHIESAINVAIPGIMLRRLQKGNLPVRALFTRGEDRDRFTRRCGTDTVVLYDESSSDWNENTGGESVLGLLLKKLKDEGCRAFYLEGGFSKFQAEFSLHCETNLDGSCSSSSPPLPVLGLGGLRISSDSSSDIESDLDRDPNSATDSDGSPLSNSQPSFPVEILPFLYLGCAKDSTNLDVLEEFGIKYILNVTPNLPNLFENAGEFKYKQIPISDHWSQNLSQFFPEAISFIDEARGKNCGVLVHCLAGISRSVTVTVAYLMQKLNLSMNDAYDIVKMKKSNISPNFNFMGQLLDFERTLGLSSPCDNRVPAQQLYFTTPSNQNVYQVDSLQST

[6] = target: Voltage-gated potassium channel subunit beta-2 (Rattus norvegicus) (UniProt P62483); assay: inhibitors of rat Kvbeta2 reductase activity – biochemical, NADPH fluorescence, primary screen (AID 622;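 active means fluorescence slope higher than the sample average by over 3 SD, cut at about -0.22 in these data, passing the limit was not always enough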;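 further: slope of raw intensity against log time taken from 70 to 1610 s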); conditions: recombinant KvBeta, 4-cyanobenzaldehyde reduction, at 10 µM, stronger effect = higher value
Voltage-gated potassium channel subunit beta-2 (Rattus norvegicus), sequence (P62483 whole entry, looked up): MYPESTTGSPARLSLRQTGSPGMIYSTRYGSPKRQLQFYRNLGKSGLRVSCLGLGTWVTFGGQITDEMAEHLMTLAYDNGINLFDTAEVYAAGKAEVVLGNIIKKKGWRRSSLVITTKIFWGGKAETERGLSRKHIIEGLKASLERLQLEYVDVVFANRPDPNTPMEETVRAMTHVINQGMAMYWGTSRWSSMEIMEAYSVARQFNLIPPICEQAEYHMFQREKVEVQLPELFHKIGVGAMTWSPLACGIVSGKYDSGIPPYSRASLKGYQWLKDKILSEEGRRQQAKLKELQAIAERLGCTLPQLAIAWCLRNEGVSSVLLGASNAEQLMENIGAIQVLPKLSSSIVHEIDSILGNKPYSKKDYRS

[7] = target: Voltage-gated potassium channel subunit beta-2 (Rattus norvegicus) (UniProt P62483); assay: enhancers of rat Kvbeta2 NADPH turnover – biochemical, NADPH fluorescence, primary screen (AID 623;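 active means NADPH fluorescence slope more negative than the mean of all samples by about 3 SD, 99.7% confidence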;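 further: fluorescence intensity change per second fitted from 20 to 320 s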); conditions: Recombinant KvBeta, NADPH fluorescence decrease slope, 10 min; at 10 µM; stronger effect = lower value
[8] = target: Alpha-2C adrenergic receptor (Homo sapiens) (UniProt P18825); assay: compounds altering alpha2C-coupled GIRK flux – cell-based, HEK293 alpha2C/GIRK1/2, thallium flux, primary screen (AID 624;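 active means fluorescence slope after compound addition differing from the mean of all screened samples at 99.7% confidence, in either direction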;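 further: slope of fluorescence ratio to pre-addition baseline per second over 15 to 24 s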); conditions: thallium flux BTC fluorescence, at 10 µM, actives lie on both sides
Alpha-2C adrenergic receptor (Homo sapiens), sequence (P18825 whole entry, looked up): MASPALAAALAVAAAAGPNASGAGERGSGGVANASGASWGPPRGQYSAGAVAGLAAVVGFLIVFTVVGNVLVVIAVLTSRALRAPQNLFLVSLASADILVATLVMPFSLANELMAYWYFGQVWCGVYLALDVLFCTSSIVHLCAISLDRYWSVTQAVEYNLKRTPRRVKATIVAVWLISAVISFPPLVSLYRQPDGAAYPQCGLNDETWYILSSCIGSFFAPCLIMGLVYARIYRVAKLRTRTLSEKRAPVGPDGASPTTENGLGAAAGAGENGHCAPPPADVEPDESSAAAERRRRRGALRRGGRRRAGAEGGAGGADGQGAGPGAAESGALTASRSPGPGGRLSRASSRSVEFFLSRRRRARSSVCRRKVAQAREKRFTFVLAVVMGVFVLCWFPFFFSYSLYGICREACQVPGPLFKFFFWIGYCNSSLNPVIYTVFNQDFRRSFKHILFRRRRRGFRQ

[9] = inhibitors of larval lipid processing in zebrafish, primary screen, whole organism, PED6 fluorescence, gall bladder and intestine (AID 686;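 active means a full or partial loss of lipid-probe fluorescence in the fish gall bladder, intestine or both, judged by eye; inactive means no fluorescence loss, or compound toxic to the fish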;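 further: larvae 5 to 7 days old with five fish per well; signal comes from phospholipase A2 cleavage of quenched PED6 carried via bile; overnight exposure to compound and PED6 before scoring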); conditions: Zebrafish larvae PED6 lipid processing, fluorescence scoring; screened at 20 µM (by protocol)
[10] = loss of swimming-algae plug formation – whole organism, Chlamydomonas reinhardtii, WT vs cilia-less mutant, absorbance, 96-well, primary screen (AID 463189); conditions: Chlamydomonas reinhardtii gravitaxis, OD600 absorbance, 2 days; at 10 µM; stronger effect = higher value;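 further: 0% = wild type cc124 cells in DMSO and 100% = ciliumless bld1 mutant cells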
[11] = blockers of RIG-like receptor reporter activation – cell-based, Sendai virus stimulus, luciferase, 10K MLSCN set, TLR/RLR signaling modifier project, primary screen (AID 602276;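 active means inhibition at or above 50% at 10 µM; inactive means inhibition below 50%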;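 further: firefly luciferase from ISG56 promoter only with Renilla not read in this screen; 0% = Sendai virus plus DMSO and 100% = medium plus DMSO without virus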); conditions: HEK293 RL24 IRF3 luciferase reporter, at 10 µM, stronger effect = higher value
[12] = TLR3 IRF3 reporter activation blockers – cell-based, poly I:C stimulus, luciferase, 10K MLSCN set, primary screen (AID 602277;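 active means inhibition of the reporter signal at or above 50%; inactive means inhibition below 50%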); conditions: HEK293-TLR3 RL24 IRF3 luciferase reporter, at 10 µM, stronger effect = higher value
[13] = target: Muscarinic acetylcholine receptor M4 (Homo sapiens) (UniProt P08173); assay: M4-linked GIRK flux change, two-sided – cell-based, HEK293 M4/GIRK, thallium flux, BTC-AM, M4 allosteric agonist project, primary screen (AID 625;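 active means fluorescence slope after compound addition differing from the mean of all tested samples at 99.7% confidence, mostly higher but some lower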;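 further: thallium influx through GIRK channels coupled to M4 in HEK293 cells with BTC-AM dye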); conditions: at 10 µM, actives lie on both sides
Muscarinic acetylcholine receptor M4 (Homo sapiens), sequence (P08173 whole entry, looked up): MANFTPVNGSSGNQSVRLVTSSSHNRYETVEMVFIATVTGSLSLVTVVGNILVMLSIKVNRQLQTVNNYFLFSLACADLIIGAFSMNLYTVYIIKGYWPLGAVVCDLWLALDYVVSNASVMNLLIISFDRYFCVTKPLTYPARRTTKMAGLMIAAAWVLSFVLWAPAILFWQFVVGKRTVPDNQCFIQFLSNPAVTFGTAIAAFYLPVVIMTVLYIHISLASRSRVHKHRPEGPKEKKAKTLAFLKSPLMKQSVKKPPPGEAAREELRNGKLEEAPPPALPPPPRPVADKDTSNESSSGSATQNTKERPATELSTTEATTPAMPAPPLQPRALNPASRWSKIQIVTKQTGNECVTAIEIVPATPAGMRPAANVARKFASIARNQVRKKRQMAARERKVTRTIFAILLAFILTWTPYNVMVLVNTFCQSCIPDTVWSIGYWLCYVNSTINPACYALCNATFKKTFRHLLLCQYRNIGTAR

[14] = measured here: cell density z-score
[15] = measured here: nuclear c-Myc green intensity z-score
[16] = measured here: nuclear pErk red intensity z-score, stronger effect = higher value

| Compound | cell count [1] | inhibition [1] | inhibition of aggregation [2] | nuclei count [2] [%] | inhibition [3] | nuclei count [3] [%] | z-score [4, 14] | z-score [4, 15] | z-score [4, 16] | inhibition [5] | fluorescence slope [6] | NADPH fluorescence slope [7] | slope [8] | outcome [9] | inhibition [10] | inhibition [11] | inhibition [12] | fluorescence slope [13] |
| --- | --- | --- | --- | --- | --- | --- | --- | --- | --- | --- | --- | --- | --- | --- | --- | --- | --- | --- |
| CC1Cc2ccccc2N1NC(=O)c1ccc(Cl)c(S(N)(=O)=O)c1 (stereo unspecified) | 657 | -3.7% (inactive) | 4.2% (inactive) | 112 | -59.9% (inactive) | 121 | 0.724 | -0.336 | -0.652 | 21.2% (inactive) | -0.544 (inactive) | -5e-05 (inactive) | 0.0056 (inactive) | inactive | 18.3% (inactive) | -7.5% (inactive) | -10.9% (inactive) | – |
| CC1(C)O[C@@H]2C[C@H]3[C@@H]4C[C@H](F)C5=CC(=O)CC[C@]5(C)[C@H]4[C@@H](O)C[C@]3(C)[C@]2(C(=O)CO)O1 | 547 | -0.5% (inactive) | -27.2% (inactive) | 54.1 | 1.2% (inactive) | 102 | -0.857 | -0.0426 | 0.461 | -2.46% (inactive) | -0.476 (inactive) | -9e-05 (inactive) | 0.00483 (inactive) | inactive | 6.62% (inactive) | -7.22% (inactive) | 22% (inactive) | – |
| N[C@@H](C(=O)N[C@@H]1C(=O)N2C(C(=O)O)=C(Cl)CS[C@H]12)c1ccccc1 | 693 | -2% (inactive) | -5.3% (inactive) | 113 | -84.8% (inactive) | 122 | -0.332 | -0.293 | -0.889 | 7.39% (inactive) | -0.441 (inactive) | -5.1e-05 (inactive) | 0.00559 (inactive) | inactive | 21.4% (inactive) | 12.2% (inactive) | 28.5% (inactive) | – |
| CN(C)[C@@H]1C(=O)C(C(N)=O)=C(O)[C@@]2(O)C(=O)C3=C(O)c4c(O)ccc(Cl)c4[C@@H](O)[C@H]3C[C@@H]12 | 524 | -3% (inactive) | 77.8% (active) | 96.8 | -35.1% (inactive) | 93 | 0.892 | 0.579 | -1.42 | 9.37% (inactive) | -0.537 (inactive) | -2.5e-05 (inactive) | 0.00572 (inactive) | active; no signal in intestine only | 54.1% (active) and 88% (active) | 17.1% (inactive) | 24.2% (inactive) | – |
| CCCCC[C@H](O)/C=C/C1=C(CCCCCCC(=O)O)C(=O)CC1 | 582 | -10.1% (inactive) | -18.7% (inactive) | 109 | -15.5% (inactive) | 111 | 0.0464 | -0.541 | -1.16 | -0.493% (inactive) | -0.474 (inactive) | -5.2e-05 (inactive) | 0.00393 (inactive) | inactive | -11.8% (inactive) | 7.96% (inactive) | 34.1% (inactive) | – |
| Cc1ccc(S(=O)(=O)NCC(=O)OCN2C(=O)c3ccccc3C2=O)cc1 | 416 | -4.7% (inactive) | -19.8% (inactive) | 85.7 | -23.1% (inactive) | 93.4 | -0.341 | -0.796 | 0.197 | 7.93% (inactive) | -0.574 (inactive) | 4e-05 (inactive) | 0.00572 (inactive) | inactive | 45.3% (inactive) | 11.3% (inactive) | -3.4% (inactive) | – |
| NC(=O)c1cc(-c2ccccc2)nc(Oc2ccccc2)n1 | 472 | -18.1% (inactive) | 8.5% (inactive) | 99 | -13.2% (inactive) | 109 | -0.736 | -0.523 | 0.468 | 6.51% (inactive) | -0.53 (inactive) | -8.3e-05 (inactive) | 0.00808 (inactive) | inactive | -1.45% (inactive) | 13.4% (inactive) | 1.65% (inactive) | – |
| CC(=O)NCCCCCCNC(C)=O | 515 | -2% (inactive) | -11.6% (inactive) | 101 | 5.3% (inactive) | 114 | -1.8 | 0.662 | 0.679 | 10.2% (inactive) | -0.45 (inactive) | -5.8e-05 (inactive) | 0.00491 (inactive) | inactive | 20.9% (inactive) | 9.84% (inactive) | 44.8% (inactive) | – |
| CCN(CC)CCN1C(=O)C(=O)/C(=C(/O)c2c(C)[nH]c(C(=O)OC)c2C)C1c1ccco1 (stereo unspecified) | 572 | -11.8% (inactive) | -5.3% (inactive) | 105 | 26.1% (inactive) | 120 | -1.72 | 1.35 | -0.00455 | -11.9% (inactive) | -0.473 (inactive) | -1.4e-05 (inactive) | 0.00421 (inactive) | inactive | 4.53% (inactive) | 4.22% (inactive) | 6.98% (inactive) | 0.00487 (inactive) |
| COc1ccc(NS(=O)(=O)c2ccc(N)cc2)nn1 | 634 | -10.4% (inactive) | -19.4% (inactive) | 99.2 | -67.7% (inactive) | 114 | -2.14 | -1.5 | 2.96 | 3.45% (inactive) | -0.412 (inactive) | 5.7e-06 (inactive) | 0.00455 (inactive) | inactive | 15% (inactive) | 15.8% (inactive) | 27.8% (inactive) | – |
